Experiments:
Assay in all cases: log2 ratio of Biotin-Ahx-Ub-VS probe labelling (fragment/DMSO); higher = less target engagement (more negative = stronger competition), active = hit call of the paper (q ≤ 0.05, log2 ratio ≤ -1)
Conditions in all cases: compound concentration: 200 uM; treatment time: 3 h
ALG13 = biological target: T1, ALG13 (UniProt Q9NP73)
T1 sequence (whole entry): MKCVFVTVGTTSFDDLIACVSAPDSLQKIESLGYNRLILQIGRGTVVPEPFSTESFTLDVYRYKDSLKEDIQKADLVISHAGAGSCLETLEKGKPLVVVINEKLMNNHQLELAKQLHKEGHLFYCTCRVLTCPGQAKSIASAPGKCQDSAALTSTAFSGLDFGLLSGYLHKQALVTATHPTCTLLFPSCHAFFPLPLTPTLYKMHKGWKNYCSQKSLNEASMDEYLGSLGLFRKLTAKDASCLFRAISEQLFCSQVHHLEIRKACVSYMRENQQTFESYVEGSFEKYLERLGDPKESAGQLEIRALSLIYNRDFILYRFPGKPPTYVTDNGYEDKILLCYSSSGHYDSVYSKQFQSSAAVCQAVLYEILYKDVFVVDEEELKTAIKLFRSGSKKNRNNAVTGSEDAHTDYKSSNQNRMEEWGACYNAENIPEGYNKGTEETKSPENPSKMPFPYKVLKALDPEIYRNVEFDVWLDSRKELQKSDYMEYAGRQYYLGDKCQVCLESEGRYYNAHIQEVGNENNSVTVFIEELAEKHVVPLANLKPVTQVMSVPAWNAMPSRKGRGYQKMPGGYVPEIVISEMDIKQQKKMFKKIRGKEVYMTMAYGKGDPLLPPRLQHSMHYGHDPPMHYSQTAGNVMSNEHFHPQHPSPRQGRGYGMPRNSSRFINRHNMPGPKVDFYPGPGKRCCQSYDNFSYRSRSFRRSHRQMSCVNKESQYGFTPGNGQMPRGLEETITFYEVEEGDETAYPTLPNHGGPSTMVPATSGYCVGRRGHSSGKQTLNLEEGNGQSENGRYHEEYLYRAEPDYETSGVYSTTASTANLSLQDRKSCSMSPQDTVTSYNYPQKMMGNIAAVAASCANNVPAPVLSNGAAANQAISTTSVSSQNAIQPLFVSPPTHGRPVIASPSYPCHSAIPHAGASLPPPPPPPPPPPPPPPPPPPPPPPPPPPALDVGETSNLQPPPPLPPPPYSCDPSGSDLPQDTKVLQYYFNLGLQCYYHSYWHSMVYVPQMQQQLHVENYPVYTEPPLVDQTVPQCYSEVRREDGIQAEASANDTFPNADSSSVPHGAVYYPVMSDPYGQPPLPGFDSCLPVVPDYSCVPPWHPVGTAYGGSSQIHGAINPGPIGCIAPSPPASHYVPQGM
How it was run: (§1)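 HEK293T lysate (495 µg per sample, in Tris/CHAPS/IGEPAL buffer with protease inhibitors) was exposed in triplicate for 3 h to fragment at 200 µM or to vehicle, then to Biotin-Ahx-Ub-VS at 0.5 µM final for 1 h. Labelled DUBs were enriched on NeutrAvidin, digested with LysC and trypsin, and analysed by diaPASEF LC-MS/MS. Spectronaut label-free quantities were normalised to the global median, and values are average log2 ratios of fragment over vehicle from an unpaired t-test. Only proteins with ≥2 unique peptides were used.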

ATXN3 = ATXN3 (UniProt P54252)
How it was run: as §1

BAP1 = biological target: T2, BAP1 (UniProt Q92560)
T2 sequence (whole entry): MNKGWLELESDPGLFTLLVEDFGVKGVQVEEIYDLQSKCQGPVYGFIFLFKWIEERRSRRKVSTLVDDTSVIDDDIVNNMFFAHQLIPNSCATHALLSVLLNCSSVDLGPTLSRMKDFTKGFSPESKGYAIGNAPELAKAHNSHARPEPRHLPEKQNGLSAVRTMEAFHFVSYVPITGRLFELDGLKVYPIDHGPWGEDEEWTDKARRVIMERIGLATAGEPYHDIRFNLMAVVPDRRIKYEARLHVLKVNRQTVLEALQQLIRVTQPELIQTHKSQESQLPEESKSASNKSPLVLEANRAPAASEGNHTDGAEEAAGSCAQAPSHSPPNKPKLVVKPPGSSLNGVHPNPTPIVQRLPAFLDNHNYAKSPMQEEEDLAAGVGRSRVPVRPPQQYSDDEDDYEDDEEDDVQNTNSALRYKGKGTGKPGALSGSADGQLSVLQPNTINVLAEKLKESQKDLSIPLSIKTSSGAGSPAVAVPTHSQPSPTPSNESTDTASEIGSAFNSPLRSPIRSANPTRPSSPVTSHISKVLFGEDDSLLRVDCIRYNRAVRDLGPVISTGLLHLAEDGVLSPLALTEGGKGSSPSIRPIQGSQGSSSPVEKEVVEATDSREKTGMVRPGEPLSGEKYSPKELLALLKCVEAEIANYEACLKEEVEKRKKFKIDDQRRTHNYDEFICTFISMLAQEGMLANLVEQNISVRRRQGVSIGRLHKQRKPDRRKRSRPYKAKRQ
How it was run: as §1

EIF3F = EIF3F (UniProt O00303)
How it was run: as §1

EIF3H = EIF3H (UniProt O15372)
How it was run: as §1

FAM105A = biological target: T3, FAM105A (UniProt Q9NUU6)
T3 sequence (whole entry): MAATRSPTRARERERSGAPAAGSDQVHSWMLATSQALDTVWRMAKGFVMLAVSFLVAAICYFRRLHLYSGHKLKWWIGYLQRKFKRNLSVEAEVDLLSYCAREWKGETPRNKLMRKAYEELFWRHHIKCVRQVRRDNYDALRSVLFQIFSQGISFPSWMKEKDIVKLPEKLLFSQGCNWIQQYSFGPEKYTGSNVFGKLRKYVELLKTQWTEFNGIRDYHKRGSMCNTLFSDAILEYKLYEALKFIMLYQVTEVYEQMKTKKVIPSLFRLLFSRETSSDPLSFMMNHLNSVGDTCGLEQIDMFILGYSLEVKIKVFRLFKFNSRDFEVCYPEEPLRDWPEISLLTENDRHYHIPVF
How it was run: as §1

OTUB1 = OTUB1 (UniProt Q96FW1)
How it was run: as §1

OTUD4 = biological target: T4, OTUD4 (UniProt Q01804)
T4 sequence (whole entry): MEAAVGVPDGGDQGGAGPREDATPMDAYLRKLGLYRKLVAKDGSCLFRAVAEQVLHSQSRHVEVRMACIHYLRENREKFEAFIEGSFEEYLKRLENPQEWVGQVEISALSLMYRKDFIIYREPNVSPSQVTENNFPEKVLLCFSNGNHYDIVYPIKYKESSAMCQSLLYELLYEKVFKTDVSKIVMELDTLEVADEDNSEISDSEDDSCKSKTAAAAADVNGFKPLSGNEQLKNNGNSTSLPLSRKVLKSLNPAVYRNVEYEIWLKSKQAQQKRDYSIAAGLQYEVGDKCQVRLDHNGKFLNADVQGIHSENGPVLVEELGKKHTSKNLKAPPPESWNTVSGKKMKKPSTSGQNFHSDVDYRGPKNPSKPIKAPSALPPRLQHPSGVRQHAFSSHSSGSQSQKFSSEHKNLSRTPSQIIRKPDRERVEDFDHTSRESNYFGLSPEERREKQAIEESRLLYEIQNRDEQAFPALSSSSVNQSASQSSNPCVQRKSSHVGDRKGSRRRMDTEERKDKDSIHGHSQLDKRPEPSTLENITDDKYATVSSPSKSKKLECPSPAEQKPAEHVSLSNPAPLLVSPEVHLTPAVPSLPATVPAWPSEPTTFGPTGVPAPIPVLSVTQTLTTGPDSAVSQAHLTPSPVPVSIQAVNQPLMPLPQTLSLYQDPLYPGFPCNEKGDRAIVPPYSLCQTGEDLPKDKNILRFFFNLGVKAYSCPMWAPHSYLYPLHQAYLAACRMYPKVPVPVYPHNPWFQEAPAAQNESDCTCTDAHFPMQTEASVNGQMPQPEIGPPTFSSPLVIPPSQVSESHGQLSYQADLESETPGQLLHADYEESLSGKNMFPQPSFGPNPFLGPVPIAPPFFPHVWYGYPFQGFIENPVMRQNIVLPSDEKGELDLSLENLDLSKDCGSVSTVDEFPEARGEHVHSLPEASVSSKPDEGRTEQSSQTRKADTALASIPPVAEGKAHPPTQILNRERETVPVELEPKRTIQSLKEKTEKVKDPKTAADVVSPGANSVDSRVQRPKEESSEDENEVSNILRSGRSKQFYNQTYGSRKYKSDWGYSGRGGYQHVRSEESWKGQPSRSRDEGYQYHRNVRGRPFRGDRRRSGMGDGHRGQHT
How it was run: as §1

OTUD5 = biological target: T5, OTUD5 (UniProt Q96G74)
T5 sequence (whole entry): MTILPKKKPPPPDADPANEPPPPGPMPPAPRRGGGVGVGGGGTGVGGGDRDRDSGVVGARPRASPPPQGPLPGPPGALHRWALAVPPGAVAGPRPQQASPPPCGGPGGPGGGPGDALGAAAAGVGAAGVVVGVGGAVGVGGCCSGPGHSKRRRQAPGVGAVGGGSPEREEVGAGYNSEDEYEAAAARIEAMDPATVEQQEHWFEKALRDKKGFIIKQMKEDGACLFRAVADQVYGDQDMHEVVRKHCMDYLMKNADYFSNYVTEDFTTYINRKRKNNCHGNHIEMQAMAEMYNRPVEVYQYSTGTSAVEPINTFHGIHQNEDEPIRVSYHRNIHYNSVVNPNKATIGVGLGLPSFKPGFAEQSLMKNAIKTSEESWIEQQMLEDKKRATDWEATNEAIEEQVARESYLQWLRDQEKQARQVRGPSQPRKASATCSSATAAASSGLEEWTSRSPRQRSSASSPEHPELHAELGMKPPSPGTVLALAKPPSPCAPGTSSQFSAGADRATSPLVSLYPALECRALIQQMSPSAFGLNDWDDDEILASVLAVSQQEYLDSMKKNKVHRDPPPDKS
How it was run: as §1

Measured: log2 ratio of Biotin-Ahx-Ub-VS probe labelling

Chain of OTUB1 (Q96FW1 whole entry): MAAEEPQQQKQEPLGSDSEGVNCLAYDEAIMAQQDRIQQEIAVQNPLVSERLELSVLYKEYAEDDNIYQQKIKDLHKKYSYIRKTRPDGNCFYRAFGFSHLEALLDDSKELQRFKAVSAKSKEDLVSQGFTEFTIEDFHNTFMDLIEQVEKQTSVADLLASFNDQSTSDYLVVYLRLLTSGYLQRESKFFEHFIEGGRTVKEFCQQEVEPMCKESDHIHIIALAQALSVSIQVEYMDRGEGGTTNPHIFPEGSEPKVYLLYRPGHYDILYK
Chain of ATXN3 (P54252 whole entry): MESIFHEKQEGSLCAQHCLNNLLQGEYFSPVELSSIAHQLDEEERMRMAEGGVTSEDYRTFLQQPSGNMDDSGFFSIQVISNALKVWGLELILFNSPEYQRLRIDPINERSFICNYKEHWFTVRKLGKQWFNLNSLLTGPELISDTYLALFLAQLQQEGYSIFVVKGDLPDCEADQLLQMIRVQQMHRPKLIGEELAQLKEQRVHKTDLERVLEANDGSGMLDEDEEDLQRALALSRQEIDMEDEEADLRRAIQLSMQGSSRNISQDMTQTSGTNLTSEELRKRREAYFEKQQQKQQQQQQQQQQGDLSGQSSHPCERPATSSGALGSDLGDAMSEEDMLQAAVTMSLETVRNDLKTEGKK
Chain of EIF3F (O00303 whole entry): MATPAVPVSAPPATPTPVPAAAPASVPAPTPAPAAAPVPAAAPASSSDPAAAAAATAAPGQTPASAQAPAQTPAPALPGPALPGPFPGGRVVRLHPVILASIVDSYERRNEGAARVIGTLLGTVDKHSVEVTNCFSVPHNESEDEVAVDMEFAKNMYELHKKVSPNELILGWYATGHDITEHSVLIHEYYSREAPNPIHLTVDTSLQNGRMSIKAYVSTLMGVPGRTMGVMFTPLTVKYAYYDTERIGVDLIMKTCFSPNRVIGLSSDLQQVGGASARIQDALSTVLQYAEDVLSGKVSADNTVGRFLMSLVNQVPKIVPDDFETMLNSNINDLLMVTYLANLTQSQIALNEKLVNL
Chain of EIF3H (O15372 whole entry): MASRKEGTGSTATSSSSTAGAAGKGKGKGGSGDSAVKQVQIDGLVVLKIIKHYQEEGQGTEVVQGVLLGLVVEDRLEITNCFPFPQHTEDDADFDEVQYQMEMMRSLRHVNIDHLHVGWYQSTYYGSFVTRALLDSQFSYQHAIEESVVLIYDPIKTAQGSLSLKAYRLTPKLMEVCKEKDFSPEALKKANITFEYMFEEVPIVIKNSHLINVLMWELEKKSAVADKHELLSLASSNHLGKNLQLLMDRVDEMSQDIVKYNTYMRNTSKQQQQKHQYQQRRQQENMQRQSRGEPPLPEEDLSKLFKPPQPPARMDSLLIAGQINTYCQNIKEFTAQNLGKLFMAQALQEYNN

O=C(CCl)NCCC1=CCCCC1
inactive: ALG13 0.121 | ATXN3 -0.135 | BAP1 -0.56 | EIF3F -0.0695 | EIF3H 0.0525 | FAM105A -0.125 | OTUB1 0.147 | OTUD4 -0.135 | OTUD5 -0.0425

Source: the supplement of paper PMC11732987, “Enantioselective OTUD7B fragment discovery through chemoproteomics screening and high-throughput optimisation” (Communications Chemistry, 2025)
